The list is not random: actives were taken first. Their share in the collection is about 10%.
HEK cytotox = Cytotoxic Profiling in HEK 293 Cell Line of Diverse Libraries Using Quantitative High-Throughput Screening. HEK 293 viability, ATP luminescence (CellTiter-Glo), 48-72 h. Potency, µM (titrated, usually from 115 µM), inactives show top-dose activity change, negative = cytotoxicity, most hits filed as inhibitors. 94,000 compounds, 6.6% hits. AID 1345083, 2018; also: nearly all actives have a fitted effect of over 60% in size
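HEK 293 cells at 250 cells/well were exposed to compounds by pintool transfer for 48 or 72 hr at 37 degree Celsius, 5% CO2. Viability was read as ATP-coupled luminescence with CellTiter-Glo after 10 min at room temperature.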
GPT2 inhibitor = Primary qHTS assay for inhibitors of Glutamate pyruvate transaminase 2 (GPT2); Alanine aminotransferase 2 (Homo sapiens), Q8TD30; Recombinant GPT2, coupled pyruvate oxidase/HRP Amplex Red fluorescence; Potency, µM (highest dose often 57.7 µM), inactives show at the top dose activity change, negative = inhibition, actives largely listed as inhibitors; 100,000 compounds, 0.25% hits; AID 1671188, 2021; also: nearly all actives have a fitted effect of over 60% in size
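Recombinant GPT2 (10ng/uL) with 250uM a-KG and 2mM L-alanine, 30 min at room temperature, in HEPES pH 7.5 buffer. Pyruvate detected by pyruvate oxidase/HRP/Amplex Red fluorescence after 30 min in the dark; AOA (50uM) as positive control.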
NPR1 antag = Natriuretic polypeptide receptor (hNpr1) antagonism - Primary qHTS; Atrial natriuretic peptide receptor 1 (Homo sapiens), P16066; HEK293 hNpr1 GloSensor cGMP, ANP-stimulated luminescence; Potency, µM (doses to about 46.3 µM), inactives show at the highest dose activity change, negative = inhibition, hits mostly inhibitors; 76,000 compounds, 1.6% hits; AID 1347048, 2019; calls by dose curve; also: nearly all actives have a fitted effect of over 60% in size
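HEK293 cells stably expressing human Npr1 and cGMP GloSensor pGS-40F, loaded 2 h with 2% GloSensor reagent, given compound 30 min at room temperature. Luminescence read before and 20 min after 0.1 nM hNppA.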
FLuc inh = Firefly luciferase inhibition profiling of diverse chemical library using quantitative high-throughput screening | 76,000 compounds, 2.5% hits | AID 1347043, 2019 | Potency, µM (highest dose often 115 µM), actives largely listed as inhibitors | purified P. pyralis luciferase, luminescence, biochemical; also: nearly all actives have a fitted effect of over 65% in size
Target sequence (P08659 whole entry, looked up): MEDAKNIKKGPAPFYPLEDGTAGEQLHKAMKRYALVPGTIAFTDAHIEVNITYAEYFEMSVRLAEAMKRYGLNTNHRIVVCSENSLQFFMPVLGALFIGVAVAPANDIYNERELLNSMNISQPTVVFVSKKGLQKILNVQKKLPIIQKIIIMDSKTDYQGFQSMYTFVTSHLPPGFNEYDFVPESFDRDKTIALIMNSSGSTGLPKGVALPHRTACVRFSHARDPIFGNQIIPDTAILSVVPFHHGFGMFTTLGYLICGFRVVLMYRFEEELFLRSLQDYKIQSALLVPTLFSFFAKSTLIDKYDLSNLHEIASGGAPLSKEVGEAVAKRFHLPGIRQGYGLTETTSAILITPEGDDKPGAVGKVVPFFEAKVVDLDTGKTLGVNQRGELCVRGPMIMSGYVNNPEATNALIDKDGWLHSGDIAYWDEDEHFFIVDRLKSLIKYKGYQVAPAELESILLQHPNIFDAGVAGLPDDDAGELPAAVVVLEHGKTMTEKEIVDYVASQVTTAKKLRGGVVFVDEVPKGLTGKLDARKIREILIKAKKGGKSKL
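Purified 10nM P. pyralis luciferase with 10uM D-luciferin and 10uM ATP in 50mM Tris acetate pH 7.5, 10mM Mg acetate, 0.01% Tween-20, 0.05% BSA. qHTS titration; luminescence read by CCD imager.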
3T3 cytotox = Cytotoxic Profiling in NIH 3T3 Cell Line of Diverse Libraries Using Quantitative High-Throughput Screening. 94,000 compounds, 4.3% hits. AID 1345082, 2018. Potency, µM (titrated, usually from 96.7 µM), inactives show at the highest dose activity change, negative = cytotoxicity, usual class: inhibitors. NIH 3T3 viability, CellTiter-Glo ATP luminescence, 48-72 h; also: nearly all actives have a fitted effect of over 55% in size
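Viability of NIH 3T3 cells after 48 or 72 hr compound treatment at 37 °C was assessed by CellTiter-Glo, with luminescence imaged following a 10 min room-temperature step.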
Starred values were filed as active, the others as inactive; i = inactive; ? = inconclusive; . = no result shown; [ ] = dose if it differs, or a comment. Unless noted, calls follow the shape of the dose curve; as a rule, active = well fitted curve in the direction sought with a large enough effect; inconclusive = small, poorly fitted or top-dose-only effect, or another doubt; inactive = no such curve, though single readings can be large; an effect the other way counts as inactive or inconclusive. % is scaled to controls: 0 for no effect and ±100 for the full control effect; potency is read from the fitted curve at half-maximal effect.

SMILES	HEK cytotox	GPT2 inhibitor	NPR1 antag	FLuc inh	3T3 cytotox
Cc1ccc(C(=O)N2CCC(N3C(=O)CCC3C(=O)NCc3ccccc3)CC2)c(C)c1 (centres undefined)	-16.6%	i	2.6%	i	-17.2%
COc1ccccc1C(=O)N1CCCC(c2nnc3n2CCN(C(=O)C2CC2)C3)C1 (centres undefined)	-17.0%	3.3%	.	.	-25.7%
COc1cccc(-c2ccc(C(=O)N3CCC(NC(=O)Cc4cccc(Cl)c4)CC3)cc2)c1	25.1µM*	-7.5%	.	.	?
CN(C)c1ccc(-c2noc([C@@H]3CCCN3CC3CCCCC3)n2)cn1	?	?	?	35.5µM*	79.4µM*
COC1CCN(c2ccc(-c3nc(COc4ccccc4)no3)cn2)CC1	?	i	?	i	-28.2%
O=C(NCC1Cn2cccc2CN1Cc1ccccc1)c1cncc(Br)c1 (centres undefined)	89.1µM*	-22.4%	4.1%	i	?
NC[C@H]1O[C@H](Cc2cc(-c3cccc(O)c3)on2)CC[C@@H]1O	3.0%[172 µM]	i	2.51µM*	56.2µM*	i
Cc1ccc(OC(=O)N2CCC(Oc3ccc4c(cnn4CCC(=O)O)c3)CC2)cc1	-10.5%[172 µM]	1.1%[88.5 µM]	4.4%[70.6 µM]	i	35.5µM*
COC(=O)N1CCC[C@@H]1C(=O)N1CCCC(c2nc3ccncc3[nH]2)C1 (some centres undefined)	i	i	.	.	i
O=C(NCc1ccccc1)C1CCCN(c2ccnc3ccnn23)C1 (centres undefined)	100µM*	1.6%[88.5 µM]	.	.	?
COc1ccc(-c2ccc3ncc(Nc4cc(F)ccc4OC)n3n2)cn1	?	?	-6.8%[70.6 µM]	i	-11.0%[138 µM]
COc1ccc(-n2cc(-c3ccnc(N(C)Cc4cnccn4)n3)cn2)cc1	?	1.3%	0.7%	?	?
c1ccc(Nc2cc3c(cn2)CN(Cc2cnc[nH]2)CCN3)cc1	?	i	-1.9%[70.6 µM]	?	?
Cc1ccsc1C(=O)N1CCCC(n2cc(-c3nc(C4CC4)no3)nn2)C1 (centres undefined)	?	-1.3%	?	i	?
CC(C)CN(CC1CN(C(=O)c2cccc(Cl)c2)CCO1)C(=O)c1cccc2ccccc12 (centres undefined)	35.5µM*	0.4%	-19.5%	i	?
O=C(Cc1c[nH]c2ncc(-c3cccnc3)cc12)NC1CCC1	?	-9.9%[88.5 µM]	9.6%[70.6 µM]	i	28.2µM*
CC1(C(=O)NCC2CC2)CCc2cnc(NCc3ccccc3)nc21 (centres undefined)	39.8µM*	-6.0%[88.5 µM]	-3.9%[70.6 µM]	i	?
COc1ccc(C(=O)NCCc2noc(-c3cccnc3)n2)cc1OC	-23.4%	i	2.4%	i	?
Cc1ccc(C(=O)N(C)C2CCc3ccccc32)cc1 (centres undefined)	100µM*	i	-4.2%[70.6 µM]	?	?
O=C(Nc1cc(C2CC2)nn1-c1ccccc1)c1ccc2ccccc2n1	-29.3%[172 µM]	i	.	.	-31.9%[138 µM]
CC(C)Cn1c(=O)c(C(=O)N2CCN(C(=O)N(C)C)CC2)nc2cccnc21	-4.6%	i	.	.	-16.6%
COc1ccccc1-c1ccc(CN2CCC(NC(=O)Cc3ccccn3)C2)cc1 (centres undefined)	?	i	.	.	?
O=c1n(-c2ccc([N+](=O)[O-])cc2)nc2n1CCN(Cc1ccsc1)C2	39.8µM*	i	-24.7%[70.6 µM]	?	?
Cc1nc2c(c(-c3ccc(Cl)cc3)n1)CN([S+](=O)([O-])c1ccsc1)CC2	-28.3%	-0.6%	12.3%	i	22.4µM*
C=CCNC(=O)N[C@H]1CCN2C(=O)c3ccc(Cl)cc3NC(=O)[C@@H]2C1	?	i	2.6%[70.6 µM]	i	31.6µM*
SMILES	HEK cytotox	GPT2 inhibitor	NPR1 antag	FLuc inh	3T3 cytotox
CCc1cccc2c(C(CC(=O)N3CCCCC3)c3cccc(C)c3)c[nH]c12 (centres undefined)	?	i	-6.2%	i	-29.5%
COc1ccc(-c2cc(C(=O)NCC(F)(F)F)c3c(C4CCNC4)nn(C)c3n2)cc1 (centres undefined)	79.4µM*	i	.	.	?
O=C(NCCCCN1CCOCC1)c1cc2ccccc2o1	.	i	.	.	.
CN(C)C[C@@H]1CN(C2CCOCC2)C[C@H]1NC(=O)c1cc2ccccc2[nH]1	31.6µM*	-17.0%	-18.6%	i	?
COc1ccc(-c2cccc(C(=O)N3CCN([S+](=O)([O-])c4cccs4)CC3)c2)nn1	?	.	.	.	-13.5%
CN(Cc1ccc(-c2ccccc2)cc1)C(=O)c1ccc(F)cc1	70.8µM*	-1.9%[88.5 µM]	-9.1%[70.6 µM]	i	?
CC(C)n1nc(-c2cc3cc(O)ccc3[nH]2)c2c(N)ncnc21	.	8.91µM*	.	.	.
COc1ccc(Cn2c(-c3ccc(Cl)cc3)nc(C)c(CCO)c2=O)cc1F	44.7µM*	-15.3%	-0.1%	i	?
Cc1cc2cc(C(=O)N3CCN(c4nc5ccccc5s4)CC3)ccc2o1	?	i	?	i	-4.2%
COc1ccc2nc([C@H]3CCN(Cc4ccccc4F)C3)[nH]c2c1	?	i	-2.9%[70.6 µM]	i	?
O=[S+]1([O-])NCC2(CCN(Cc3ccsc3)CC2)Oc2ncccc21	i	-1.3%	.	.	i
O=C(NCC(=O)N1CCOCC1)c1ccc(-c2cccc(C(F)(F)F)c2)cc1	?	0.0%	.	.	?
COc1ccc(C(=O)Nc2cnc(-c3ccc(Cl)cc3)nc2)cc1	?	i	-26.6%	?	i
O=C(C1CCCN([S+](=O)([O-])c2cccc(C(F)(F)F)c2)C1)N1CCC(N2Cc3cccn3C2=O)CC1 (centres undefined)	?	-6.9%	.	.	?
Cc1ccc(Nc2ccnc(N3CCCC(C(=O)NCc4cccs4)C3)n2)cc1 (centres undefined)	10µM*	i	.	.	17.8µM*
CN(C)c1cccc(C(=O)N2CCn3nc(Cc4ccccc4)cc3C2)c1	?	4.9%	-14.4%	i	?
COc1ccc(NC(=O)Cc2c[nH]c3ncc(-c4ccccc4)cc23)cc1OC	89.1µM*	2.4%[88.5 µM]	?	i	?
COc1ccccc1CN1CCCn2nc(C)c(-c3cnccc3C)c21	39.8µM*	i	?	i	44.7µM*
CCc1nc2c(c(-c3ccc(Cl)cc3)n1)CN(C(=O)c1ccc(C)cc1)CC2	?	i	-16.0%	i	?
O=C(Nc1ccccc1F)C1CCN(C(=O)c2ncn3c2COC(c2ccc(F)cc2)C3)CC1 (centres undefined)	-0.5%	-0.4%	-3.0%	?	i
